p53ts 39C kill: p53ts cell cytotoxicity, nonpermissive temperature; H1299-p53A138V viability at 39C, ATP luminescence, 24 h; Potency, µM (highest dose often 46.1 µM), most hits filed as cytotoxic; 130,000 compounds, 1.5% hits; also: nearly all actives have a fitted effect of over 55% in size
Imprint erasure: genomic imprint erasure induction. mouse ES Peg3-LacZ reporter, beta-gal luminescence, 40 h. AID 1948. Potency, µM (doses to about 60.7 µM), most hits filed as activators. 110,000 compounds, 0.02% hits
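Imprint erasure is scored as LacZ activity from the silenced maternal Peg3 allele in feeder-free female ES cells cultured 40 h with LIF. Luminescence is normalized to in-plate negative controls and fitted to the Hill equation.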
p53ts 32C kill: p53ts cell cytotoxicity, permissive temperature; H1299-p53A138V at 32C, ATP luminescence viability, 24 h; 130,000 compounds, 0.93% hits; Potency, µM (titrated, usually from 46.1 µM), actives largely listed as cytotoxic; also: nearly all actives have a fitted effect of over 55% in size
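Viability by ATPlite luminescence after 24 h compound treatment (up to 46 uM) at the permissive 32C. Cells are H1299 carrying p53 A138V. Scale runs from DMSO basal to 100 uM tamoxifen as full kill; AC50 from Hill fits.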
Large screens that a line does not name were inactive. Most compounds without a hit are left out; they make up all but 1.6% or so of the library. Calls follow the shape of the dose curve; as a rule, active = well fitted curve in the direction sought with a large enough effect; inconclusive = small, poorly fitted or top-dose-only effect, or another doubt; inactive = no such curve, though single readings can be large; an effect the other way counts as inactive or inconclusive.

COc1cccc(-c2cc(C(=O)N3CCCCCC3)no2)c1	p53ts 39C kill 10µM, p53ts 32C kill 12.6µM
Cc1cccc(C)c1NC(=O)c1cc(S(=O)(=O)N2CCc3ccccc3C2)ccc1F	none
c1cncc(CNc2ncncc2-c2ccoc2)c1	none
O=C(OC1CCc2ccccc2C1=O)c1ccccc1O (configuration not stated)	none
Cc1ccc(-c2nc(-c3ccccc3)no2)c(Cl)c1	p53ts 39C kill 7.9µM, p53ts 32C kill 5µM
COc1ccccc1OCCCn1c(C2CC(=O)N(c3ccccc3Cl)C2)nc2ccccc21 (configuration not stated)	none
COC1=CC(=O)C(C(=O)c2ccccc2)=CC1=O	p53ts 39C kill inconclusive, p53ts 32C kill inconclusive
CCOc1ccc(-c2cc(C(=O)N3CCN(c4cccc(C)c4)C(C)C3)c3ccccc3n2)cc1 (configuration not stated)	p53ts 39C kill inconclusive, p53ts 32C kill inconclusive
COc1cccc(NC(=O)Nc2ccc3nc(N4CCN(C)CC4)cc(C)c3c2)c1	none
Cc1nn(-c2ccccc2)c2c1N(CCCC(=O)NCc1ccc(OC(C)C)cc1)C(=O)CS2	none
Cc1c(Cl)cccc1Nc1nn2c(=O)c3ccc(C(=O)NCCC4=CCCCC4)cc3nc2s1	none
CC1CCN(C(=O)c2cc(-c3ccc(Cl)cc3)on2)CC1	none
COCCN(CCOC)S(=O)(=O)c1ccc(C(=O)Nc2nnc(C)o2)cc1	none
Nc1nc(Nc2cccc(F)c2)nc2ccccc12	p53ts 39C kill 13µM, p53ts 32C kill inconclusive
CC(C)(C)NC(=O)NC(=O)COc1ccccc1C#N	p53ts 39C kill 13µM, p53ts 32C kill 13µM
O=C(CCS(=O)(=O)c1nc(-c2ccc3c(c2)OCO3)cc(C(F)(F)F)n1)Nc1ccccc1C(F)(F)F	p53ts 39C kill 7.9µM, p53ts 32C kill inconclusive
Cc1nc2cc(NC(=O)NCc3ccco3)ccc2n1C	none
CCCCNC(=O)CCC(=O)NNc1nc2ccccc2c2nc(C)nn12	none
CC(C)c1ccc(Nc2c(-c3ccccn3)nc3ccccn23)cc1	p53ts 39C kill 15.8µM
Nc1nc(NCCc2ccc(O)cc2)nc2nc(-c3ccco3)nn12	none
CCc1ccccc1N(CC)C(=O)c1cc2c(s1)-c1ccccc1SC2	p53ts 39C kill inconclusive
Cc1nc2cc(NC(=O)Nc3nccs3)ccc2n1C	p53ts 39C kill 7.94µM, p53ts 32C kill 7.94µM
COc1ccc2[nH]cc(CCNC(=O)Nc3cc(C)cc(C)c3)c2c1	p53ts 39C kill 12.6µM, Imprint erasure inconclusive
Cc1cccc(N(C)C(=O)CN(C)S(=O)(=O)c2ccc3[nH]c4c(c3c2)CCCC4)c1	none (no result: p53ts 39C kill, Imprint erasure)
Clc1ccc(Nc2ncnc3c2cnn3-c2ccccc2)cc1	p53ts 39C kill inconclusive, p53ts 32C kill inconclusive
CCS(=O)(=O)Nc1ccc(-c2cn3ccsc3n2)cc1	p53ts 39C kill inconclusive, p53ts 32C kill inconclusive
O=C(c1ccc(Cl)cc1)n1nc(-c2ccccc2)nc1NCc1ccco1	none
COc1ccc(-n2nc(C(=O)N3CCCC(C)C3)c3c4ccccc4n(C)c3c2=O)cc1Cl (configuration not stated)	none
CC(C)c1ccc(-c2nnn(CCC(=O)O)n2)cc1	p53ts 39C kill inconclusive, p53ts 32C kill 10µM
CCOC(=O)CNc1ncnc2nc[nH]c12	p53ts 39C kill inconclusive, p53ts 32C kill 7.9µM
CCOCCc1nn2c(=O)cc(COC(=O)c3ccccc3Br)nc2s1	none
CCOc1ccc(-c2cc(C(=O)N3CCN(C)CC3)c3ccccc3n2)cc1	p53ts 39C kill 4µM, p53ts 32C kill 2.5µM
FC(F)(F)c1cccc(-c2noc(-c3cc(-c4ccccc4)c(C(F)(F)F)s3)n2)c1	none
Cc1ccc(-c2cc3c(nn2)-c2ccccc2C3=O)cc1	p53ts 39C kill 0.4µM, p53ts 32C kill 0.5µM
COc1ccc(-c2nc3ccccc3n2Cc2ccccc2)cc1	none
Cc1ccccc1CNC(=O)Nc1ccc2c(c1)N(C)C(=O)c1ccccc1S2	none
CCCC(O)c1nc2ccccc2n1CCCCOc1ccc(OC)cc1 (configuration not stated)	none
COC(=O)CCCCCN1C(=O)NC(CC2CC2)C(C(=O)OCc2ccccc2)=C1C (configuration not stated)	none
CCCN1C(=O)C(Cc2nc3ccccc3c(=O)n2CC)c2cc(Br)ccc21 (configuration not stated)	p53ts 39C kill 10µM
C=CCn1c(-c2ccc(OC)cc2)nc2ccccc21	p53ts 39C kill inconclusive, p53ts 32C kill 15.8µM
O=C(Cn1c(=O)n(-c2ccccc2)c(=O)c2ccc(C(=O)NCc3ccc4c(c3)OCO4)cc21)Nc1ccc(Br)cc1F	p53ts 39C kill 13µM
CCN(CC)CCNC(=O)c1cc2c(-c3ccc(Cl)cc3)nn(C)c2s1	none
Cc1nnc(NC(=O)CSCc2cc(=O)c3ccc(C)c(C)c3[nH]2)s1	none
CCCOc1ccc(CNC(=O)c2oc3ccc4c(c3c2C)C(=O)CC(C)(CC)O4)cc1 (configuration not stated)	none
CCOc1cc(C(=O)CSc2nnc(CNc3ccc(Cl)cc3)o2)ccc1NC(=O)CC	p53ts 39C kill 15.8µM, p53ts 32C kill 15.8µM (no result: Imprint erasure)
CN(C)c1ccc(CNC(=O)c2cccc(NC(=O)N3CCSc4ncccc43)c2)cc1	none
CC1=C(C(=O)OCc2ccc(C)cc2)C(c2cccc(F)c2F)CC(=O)N1 (configuration not stated)	none
CC(=O)c1cccc(NC(=O)c2sc3nc4c(cc3c2N)CCCC4)c1	p53ts 39C kill 12.6µM, p53ts 32C kill inconclusive
Cc1nnc2ccc(N3CCN(C(=O)c4ccccc4)CC3)nn12	none
CC(CCc1ccccc1)NCC(O)c1ccc(O)c(C(N)=O)c1 (configuration not stated)	none
CC(C)CC(=O)Nc1cccc(-c2cn3cccnc3n2)c1	p53ts 39C kill inconclusive, p53ts 32C kill inconclusive
Cc1ccc(Nc2nnc(SCC(=O)Nc3ncc(C(F)(F)F)cc3Cl)s2)cc1	none (no result: Imprint erasure, p53ts 32C kill)
O=C(OCC1CO1)C1CCCCC1C(=O)OCC1CO1 (configuration not stated)	p53ts 39C kill 31.6µM
Cc1ccc(-n2c(SCC(=O)Nc3cc(C)on3)nc3c(c2=O)SC(C)C3)cc1 (configuration not stated)	p53ts 39C kill inconclusive, p53ts 32C kill 10µM
O=C(O)c1cc(-c2cccs2)nc2cc3c(cc12)OCCO3	p53ts 39C kill 10µM, p53ts 32C kill inconclusive
Cc1c(Cl)cccc1-c1ccc(C(=O)Nc2ccc3oc(-c4cccnc4)nc3c2)o1	none
CCNc1ncc2nc(-c3cccc(C#N)c3)c(=O)n(Cc3cccc(OC)c3)c2n1	Imprint erasure inconclusive
C=C1CCO[C@@]2([C@H](O)[C@@](C)(O)CO)NC(=O)[C@]1(O)NC2=O	none
Cc1cc(OCCn2c(C3CC(=O)N(Cc4ccc(F)cc4)C3)nc3ccccc32)ccc1Cl (configuration not stated)	none
